KB-V1 cytotox: KB-V1 MDR subline cytotoxicity; KB-V1 MDR cells viability, CellTiter-Glo, 72 h; Potency, µM (highest dose often 46.1 µM), hits mostly cytotoxic; 3.4% of 400,000 active; also: % is scaled to controls: 0 for no effect and ±100 for the full control effect; nearly all actives have a fitted effect of over 60% in size
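In this primary screen, KB-V1 cells overexpressing P-gp are incubated with library compounds (lowest to highest concentration) for 72 h at 37 degrees C before a luminescent ATP viability read.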
HT1080NT lethal: kills 2HG-producing HT-1080-NT fibrosarcoma cells; Potency, µM (highest dose often 46.1 µM), without a hit: at the highest dose activity, negative = less viability, most hits filed as cytotoxic; HT-1080-NT fibrosarcoma viability, CellTiter-Glo ATP luminescence, 48 h; 1.6% of 360,000 active;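 also: NT is the 2HG producing partner of a matched IDH1 knockdown line; 0% = DMSO-treated cells and -100% = media-only wells without cells; nearly all actives have a fitted effect of over 55% in size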
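Viability by CellTiter-Glo luminescence after 48 h compound exposure at 37C of HT-1080-NT cells (750/well, RPMI, 5% FBS). % activity scaled between DMSO wells and medium-only wells, then curve-fitted and categorized by curve class.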
ATXN2 expr inh: ATXN2 expression inhibition | AID 1745845 | Potency, µM (series often up to 57 µM), for the others: at the highest dose activity change, negative = inhibition, most hits filed as inhibitors | HEK-293 ATXN2-luciferase reporter, luminescence, 24 h | 0.72% of 360,000 active; also: % is scaled to controls: 0 for no effect and ±100 for the full control effect; nearly all actives have a fitted effect of over 55% in size
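qHTS (up to 57 uM final) was run with 24 h compound exposure of reporter cells at 37 °C. Each well was multiplexed: SteadyGlo luminescence measured ATXN2-luciferase expression after a fluorogenic Gly-Phe-AFC viability readout (25 uM final).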
HT1080 IDH1KD tx: toxicity to HT-1080 IDH1 knockdown cells (counter line); 2% of 360,000 active; HT-1080 IDH1 knockdown viability, ATP luminescence, 48 h; AID 686971; Potency, µM (series often up to 46.1 µM), inactives show at the highest dose activity, negative = toxicity, most hits filed as cytotoxic;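 also: 0% = DMSO wells and -100% = cell-free medium wells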
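Viability of IDH1-knockdown HT-1080 fibrosarcoma cells was assessed by CellTiter-Glo after 48 h at 37 °C with titrated compound; concentration-effect curves were classified by fit quality and response size.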
ATXN viability: reduces viability in counter-screen for ATXN expression inhibitors. S2 cells (HEK-293 line with an ATXN2-luciferase reporter) viability, CellTiter-Fluor protease fluorescence, 24 h. Potency, µM (highest dose often 56.7 µM), usual class: cytotoxic. 0.49% of 400,000 active; also: nearly all actives have a fitted effect of over 40% in size
KB-3-1 cytotox: kills parental KB-3-1 adenocarcinoma cells; AID 1347075; Potency, µM (highest dose often 46.1 µM), hits mostly cytotoxic; 1.4% of 400,000 active; KB-3-1 viability, CellTiter-Glo ATP luminescence, 72 h; also: % is scaled to controls: 0 for no effect and ±100 for the full control effect; nearly all actives have a fitted effect of over 60% in size
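Multi-concentration cytotoxicity screen in KB-3-1 cells grown in DMEM lacking phenol red with 10% FBS. After 72 h at 37 °C with compound, ATP-dependent luminescence was recorded.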
* hit, by the source's call; i = inactive; ? = inconclusive; / = no result given. The list is not random: actives were taken first. Their share in the collection is about 6.2%. Calls follow the shape of the dose curve; as a rule, active = well fitted curve in the direction sought with a large enough effect; inconclusive = small, poorly fitted or top-dose-only effect, or another doubt; inactive = no such curve, though single readings can be large; an effect the other way counts as inactive or inconclusive. Potency is read from the fitted curve at half-maximal effect.

SMILES	KB-V1 cytotox	HT1080NT lethal	ATXN2 expr inh	HT1080 IDH1KD tx	ATXN viability	KB-3-1 cytotox
O=C1CSC(=Nc2cccc(C(=O)O)c2)N1	i	4.8%	10.5%	14.1%	i	i
Cc1ccc(SCCC(=O)Nc2ccccc2C(=O)NC(C)C)cc1	2.91µM*	-7.0%	5.2%	0.5%	i	i
CCN(Cc1ccccc1)C(=O)c1ccc2c(=O)n3c(nc2c1)CCC3	10.3µM*	3.7%	3.9%	19.0%	i	i
CC1CCC2C(=O)N(c3ccc(Cc4ccncc4)cc3)C(=O)C2C1 (centres undefined)	10.3µM*	?	-17.5%	?	i	4.61µM*
Brc1ccccc1OCCCCn1cnc2ccccc21	?	-15.9%	-7.7%	?	i	5.17µM*
COc1cc2nc(CN(C)Cc3nc4ccccc4c(=O)[nH]3)[nH]c(=O)c2cc1OC	i	17.8µM*	0.2%	7.08µM*	i	i
COCCNC(=S)N1CCN(c2cccc(C)c2C)CC1	20.6µM*	-11.9%	-28.2%	-23.1%	i	i
COc1ccc(-c2cc(-c3cc(F)ccc3O)[nH]n2)cc1OC	i	-0.2%	98.7%	?	i	i
COCCN1Cc2cccc(C(=O)Nc3ccc(-c4nc5ccccc5[nH]4)cc3)c2C1=O	i	10.4%	-5.8%	-1.0%	i	i
Cc1cc(C)c(S(=O)(=O)Nc2ccc3oc(C)c(C(=O)OC(C)C)c3c2)cc1C	?	/	?	/	?	i
CC(=O)c1cccc(Nc2c3c(nc4nc(-c5cccs5)nn24)CCCC3)c1	i	/	-15.7%	/	?	i
COc1ccccc1NC(=S)N1CCC(c2nc3ccccc3o2)CC1	i	-0.4%	/	6.4%	i	i
CCCCCC(=O)N/N=C(\C)c1ccccn1	5.17µM*	1.3%	?	-24.3%	i	?
COc1cccc(Nc2nc(C(N)CCc3ccccc3)cs2)n1 (centres undefined)	?	?	28.2µM*	?	?	?
CC(=O)Nc1ccc(C(C#N)c2ccccc2)cc1 (centres undefined)	i	7.6%	12.5%	5.2%	i	i
CCOc1ccccc1NC(=O)Cn1cc(C(=O)c2cccc(OC)c2)c(=O)c2ccc(C)nc21	i	/	-2.2%	/	i	i
CCOC(=O)CNC(=O)C1CCCCC1	?	/	/	/	/	i
Cc1cc(NC(=O)c2ccc([N+](=O)[O-])o2)ccc1NC(=O)c1ccco1	?	5.17µM*	-7.7%	5.8µM*	?	5.17µM*
O=C(c1ccc(Cl)c(Cl)c1)N1CCC(=O)N([C@H](COCc2ccc(Cl)cc2)Cc2ccccc2)CC1	20.6µM*	?	?	25.9µM*	?	?
COc1cccc(C2C=C(c3ccc(C)c(C)c3)Nc3nnnn32)c1OC (centres undefined)	i	/	13.2%	/	i	4.11µM*
COc1ccc(N2CCN(c3ncnc4c3[nH]c3ccccc34)CC2)cc1	i	-9.5%	?	-12.1%	i	i
O=C1/C(=C/c2ccccc2O)SC(=S)N1Cc1cccnc1	?	7.1%	28.2µM*	2.9%	15.8µM*	3.26µM*
O=C(Nc1cccnc1)c1ccc(COCC(F)(F)F)cc1	?	-14.0%	0.7%	-3.7%	i	i
O=C(CCl)Nc1ccccc1Sc1ccccc1	i	-7.0%	-15.2%	-3.3%	i	i
CCOc1cc(C2Nc3cccc4cccc(c34)N2)ccc1O	14.6µM*	-19.2%	5.9%	2.2%	?	?
SMILES	KB-V1 cytotox	HT1080NT lethal	ATXN2 expr inh	HT1080 IDH1KD tx	ATXN viability	KB-3-1 cytotox
CCC1(C2CCN(C(=O)c3ccc4ccccc4c3)CC2)NC(=O)N(CCc2scnc2C)C1=O (centres undefined)	/	/	/	/	i	/
Cc1ccc2c(CC(=O)Nc3ccc(S(=O)(=O)N4CCC(C)CC4)cc3)coc2c1	i	/	?	/	?	i
CCOC(=O)c1c(NC(=O)COc2cc(C)ccc2C(C)C)sc2c1CCCC2	i	/	2.2%	/	i	i
COC1=C(Nc2ccc(OC)cc2)C(=O)c2ccccc2C1=O	?	-6.0%	3.2%	-15.2%	?	i
COc1ccc(-c2cc3nc(C)c(CCC(=O)NCc4ccco4)c(C)n3n2)c(OC)c1	4.61µM*	-1.0%	5.2%	-4.0%	i	i
O=C(N/N=C/c1cc(Br)ccc1O)c1ccncc1	i	?	2.82µM*	?	i	?
Clc1ccc(C2=NNC(=NCc3ccc4c(c3)OCO4)SC2)cc1	20.6µM*	-1.9%	3.2%	10.4%	?	?
Cc1ccccc1C(=O)N1CCN(c2ccc(NC(=O)c3ccco3)cc2Cl)CC1	?	?	31.6µM*	?	?	i
Cc1cc(C)cc(NCc2nnc3n2CCCCC3)c1	i	/	5.7%	/	i	i
Cc1ccc(NC(=O)C2C3C=CC4(O3)C2C(=O)N(CCCN2CCOCC2)C4C(=O)NC2CCCCC2)cc1Cl (centres undefined)	i	1.9%	-1.5%	-1.3%	i	?
CN(C)S(=O)(=O)c1cccc(NC(=O)c2cc(-c3cccs3)nn2-c2ccccc2)c1	5.8µM*	4.2%	1.1%	1.8%	i	i
O=c1c2cccc3c2c(nn1CN1CCOCC1)-c1ccccc1-3	1.64µM*	-24.2%	-16.1%	?	i	4.11µM*
Clc1ccc2c(SCC3CO3)c3ccccc3nc2c1 (centres undefined)	16.4µM*	?	?	18.4µM*	/	?
Cc1cc2c(c(/C=C/C(=O)c3ccccc3)c1)OC1(C=C2)Oc2ccccc2C(=O)N1C (centres undefined)	?	?	?	?	?	16.4µM*
O=C(C[C@H]1C=C[C@H](NC(=O)c2ccccn2)[C@@H](CO)O1)NCc1cc(F)cc(F)c1	i	11.4%	/	13.5%	/	i
COc1ccc(OC)c(C(=O)Cn2nnc(-c3ccc(N4CCOCC4)cc3)n2)c1	i	1.1%	-7.9%	7.3%	i	20.6µM*
CCCCCCc1cc2cc(S(=O)(=O)c3ccc(F)c(Cl)c3)c(=O)oc2cc1O	14.6µM*	16.4µM*	?	?	/	i

Screens from PubChem BioAssay.
